Data from ChEMBL document CHEMBL4513216, “Probing the Open Global Health Chemical Diversity Library for Multistage-Active Starting Points for Next-Generation Antimalarials” (ACS Infect Dis, 2020).
Hit rate of the full screen: of about 69,000 compounds, about 8,600 (12%) showed an effect of 50% or more. For the sample, strong results were picked, then their nearest neighbours and some compounds at random.

Each compound was assayed on Plasmodium berghei (assay: Screen against P. berghei liver stage (PbLuc), transformed with Luciferase, at 10uM). Conditions: tested at 10 uM.
Format: functional, HepG2

SMILES | INHIBITION
OC(CN1CCC(CNCc2ccccn2)CC1)c1ccccc1 (centres undefined) | -36.1%
Cc1cc(C)nc(C2CCN(C(=O)c3cnco3)C2)n1 (centres undefined) | -8.12%
c1ccc(CCNCC2Cn3nncc3CO2)cc1 (centres undefined) | 33%
CCCNS(=O)(=O)c1ccc2[nH]c(=O)cc(C)c2c1 | 14.3%
CCOCCCNC(=O)c1cc(OC)c2ccoc2c1 | 6.11%
COc1ccc(C2SCC(=O)N2c2ncc(C)s2)cc1 (centres undefined) | 24.7%
COc1ccnc(NC2CCN(CC(=O)Nc3ccccc3)CC2)n1 | 60.8%
Cc1cccc(CNC(=O)CC2CCN(S(C)(=O)=O)CC2)n1 | -20.6%
COCC1CN(Cc2ccc(OC)cc2)Cc2nn(C)cc21 (centres undefined) | 93.3%
Cc1cnn(C2CCCN(C(=O)Cc3n[nH]c4ccccc34)C2)c1 (centres undefined) | 33.7%
O=C(Cn1ncc2c(c1=O)CCCCC2)Nc1cccc2[nH]ccc12 | 36.1%
COCCC(=O)N1CCC2(CN(Cc3ccc(OC)c(F)c3)C2)C1 | -44.8%
CCC(CNS(=O)(=O)c1cccc(C(=O)OC)c1)N1CCCC1 (centres undefined) | -39.2%
CCC(C)(CC(=O)OC)NCc1cc(C)on1 (centres undefined) | 56.6%
Cc1nn(C)cc1C1CC(=O)Nc2c1cnn2C(C)(C)C (centres undefined) | -16.5%
CCS(=O)(=O)c1ccc(N2CCC(NC(=O)CC3CCCC3)CC2)cc1 | 60.1%
CCc1nc(C)sc1CN1CC[C@@](O)(C2CCOCC2)[C@H](C)C1 | -10.9%
COC(=O)CC(NC(=O)c1cccc(CS(C)(=O)=O)c1)c1cccs1 (centres undefined) | 71.2%
CCOC(=O)c1ccc(S(=O)(=O)NCc2cccnc2N(C)C)cc1 | 83.2%
O=C(c1cnc(-c2cccnc2)nc1)N1CCC(c2ccncc2)CC1 | 21.8%
COc1cccc(Cl)c1C(C(=O)O)N1CCC(Cn2cccn2)CC1 (centres undefined) | -47%
CN1CCOC(C)(C(=O)N2CCN(C3CCCC3)CC2)C1 (centres undefined) | 32.8%
CCc1c(C)nc(C2CCCN2C(=O)c2cc(C)no2)nc1O (centres undefined) | 30.4%
CCc1nnc2n1CCN(C(=O)CN(C)C1CC1)C2 | 51.1%
CN1CC2(CCN(CCOCCO)CC2)CC(c2ccccc2)C1=O (centres undefined) | 73.4%
Cc1nn(CCO)c(C)c1-c1cc(C(C)(C)C)nc(N)c1C#N | -0.71%
Cc1ccc(OCC(O)COC2CCOCC2)c(Br)c1 (centres undefined) | -98.4%

SMILES | INHIBITION
CSCc1cc(F)ccc1CNC(=O)N1CCOCC1 | 13.1%
Cc1cnc(CCNC(=O)C2CCN(S(=O)(=O)c3ccc(F)cc3)C2)s1 (centres undefined) | -21.8%
CCN1CCCC(NC(=O)c2ccc(C)[nH]c2=O)C1 (centres undefined) | 55.5%
CCN1CCC2(C=C(C(=O)N(C)C)c3ccccc32)CC1 | 41.2%
CC(C)CNC(=O)CN(CC(=O)NCC(C)C)S(C)(=O)=O | 37.4%
CN(CCc1ccccc1)c1cnn(CC(=O)N2CCSCC2)c(=O)c1 | 38.5%
COc1ccc(-c2n[nH]cc2CNC2CCN(C3CC3)CC2)cc1 | -39.6%
CC(C)c1ccc(CN2CCN(C(=O)c3cc(C4CC4)[nH]n3)CC2)cc1 | 60.2%
CCn1cc(NC(=O)C2CCN(CC(=O)NCC(C)C)CC2)cn1 | 37.4%
COCC(=O)N1CCC2(CC1)CC(N1CCOCC1)c1ccc(C)cc12 (centres undefined) | -24.8%
CCNc1ccnc(NCC2(N(C)C)CCOCC2)n1 | 39%
O=C(O)c1cnc(N2CCC(c3nccn3CC3CC3)CC2)c(Cl)c1 | 25.9%
CN(C)CCOCc1cncc2c1CCN(C(=O)c1cscn1)C2 | 49.4%
O=C(COc1ccc(-n2cccn2)nn1)N1CCCC1 | -66.4%
CCOC(=O)Cn1nnnc1-c1ccccc1 | 64%
Cc1cnc(N2CCn3cc(CNC(=O)CC4CC4)nc3C2)nc1 | 25.6%
CC(C)Oc1ccccc1OCCN1C(=O)CCNC1=O | 50.5%
CN(C)C1(CNC(=O)Cc2ccc(F)cc2)CCOCC1 | -21.8%
CS(=O)(=O)NCC1CCCCN1C(=O)Nc1cccnc1N1CCCC1 (centres undefined) | 34.7%
O=C(CCc1ccsc1)N1CCC(Nc2cccnn2)CC1 | 25.1%
CCOC(=O)CNC(=O)Cn1c(-c2ccoc2)nc(C)c1C | 8.52%
c1cc(CN2CCc3ncc(CN4CCOCC4)n3CC2)cs1 | -36%
c1ccn2c(C3CCCN(c4ncnc5c4CCNC5)C3)nnc2c1 (centres undefined) | -20.8%
CCC(=O)NCc1ccc(N2CCCCC2)cc1 | -0.578%
CS(=O)(=O)N1CCOCC2(CN(Cc3ccsc3)CCO2)C1 (centres undefined) | 0.139%
CC(=O)N1CCCC1(C(=O)N1CCCC1)c1cnccn1 (centres undefined) | 6.35%
CNS(=O)(=O)c1ccc(CNC(=O)N(CC(C)C)C(C)C)cc1 | 31.2%
